Results published in PubChem BioAssay (NCI).
This is part of a sample that, as a whole, favours compounds with a hit. Of some 79,000 tested, about 15% had one in any assay. Activity calls are given as the source filed them. Rule as the data show it: active = growth inhibition above about 70%; inactive = the rest.

Experiment: NCI Yeast Anticancer Drug Screen. Data for the bub3 strain (AID 167)
Conditions: S. cerevisiae bub3 mutant strain, at 5.0 µM (retest, dose inferred, filed as 0.5), active compounds read high
How it was run: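 Part of a panel of yeast mutants defective in DNA damage repair or cell cycle regulation. Each strain is grown with compound, and inhibition is calculated relative to solvent-treated cultures.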

SMILES | growth inhibition
O=[N+]([O-])c1cccc(S(=O)(=O)N/N=C/c2cc(I)cc([N+](=O)[O-])c2O)c1 | 2% (inactive)
COc1cc(N=Nc2cccc(S(N)(=O)=O)c2)c2ccccc2c1N | -5% (inactive)
O=S(=O)(c1ccc(O)cc1)c1ccc(Cl)cc1 | 0% (inactive)
C[N+](C)=c1ccc2nc3c(cc(NCCCNc4cc5oc6cc(=[N+](C)C)ccc-6nc5c5ccccc45)c4ccccc43)oc-2c1 | -18% (inactive)
CC(C)(C)C(=O)/C=C/c1ccc2ccccc2n1 | -67% (inactive)
CSc1ccc(/C=N/NC(N)=S)cc1 | -63% (inactive)
CN(C)c1ccc(/C=C(\C#N)c2c(F)cccc2F)cc1 | 3% (inactive)
O=C(/C=C\c1ccccc1)N1c2ccccc2CC1c1c[nH]c2ccccc12 (stereo not given) | 20% (inactive)
COc1cccc(C2c3cc4c(cc3OC(Nc3ccccc3)C2C)OCO4)c1O (stereo not given) | -19% (inactive)
CC(/C=C/c1cccs1)=N\C(=S)NC(N)=S | 1% (inactive)
C=C1C(=O)O[C@H]2[C@H](OC(C)=O)[C@@H](C)CCC/C(C)=C/CC[C@@]3(C)O[C@@H]3C[C@@H]12 | 3% (inactive)
CC(=O)O/C=C\COC(C)=O | 6% (inactive)
Cn1cc(NC(=O)c2cc(NC(=O)CCCCCCCCC(=O)Nc3cc(C(=O)Nc4cc(C(=O)NCCC(N)N)n(C)c4)n(C)c3)cn2C)cc1C(=O)NCCC(=N)N | 86% (active)
CCCCCCCNCCCCCC | 75% (active)
Cc1ccc(S(=O)(=O)N(c2ccccc2-c2ccccc2)C(C)C(=O)O)cc1 (stereo not given) | 4% (inactive)
CCCN1C(=O)c2ccccc2C1=O | 10% (inactive)
CCC(CC)COC(=O)c1ccc(O)c(O)c1 | 1% (inactive)
COc1ccc(C2SCC(=O)N2c2nncs2)cc1 (stereo not given) | 4% (inactive)
O=NN(CCCl)C(=O)Oc1cc(Cl)c(Cl)cc1Cl | 48% (inactive)
O=C(c1ccccc1)c1ccccc1S(=O)(=O)Nc1ccccc1 | 4% (inactive)

SMILES | growth inhibition
O=S(O)CCCCCSSc1ccccc1 | 11% (inactive)
Cc1ccc(C)c(N2C(=O)C(=O)C(c3nc4ccccc4o3)/C(=N\NC(=O)c3ccccc3O)C2=O)c1 (stereo not given) | 6% (inactive)
Nc1ccc2ccccc2c1Cc1c(O)ccc2ccccc12 | 0% (inactive)
CN(C)CCC(=O)C(=Cc1cc(Cl)cc(Cl)c1)C(=O)CCN(C)C | -8% (inactive)
COC(=O)c1c(C(N)=O)c(C)n(NC(=O)c2ccccc2)c1C | -4% (inactive)
O=C(O)/C(=C/c1c(O)ccc2ccccc12)c1csc(-c2nc(/C(=C\c3c(O)ccc4ccccc34)C(=O)O)cs2)n1 | 49% (inactive)
O=C(O)c1c2c(cc3c1CC1(Cc4cc5c(cc4C1=O)CCC5)C3)CCC2 (stereo not given) | 42% (inactive)
CCc1cccc(C(C)(C)C)c1NC(=S)N/C=C(\c1ccccc1)S(=O)Cc1ccccc1 (stereo not given) | -23% (inactive)
O=[N+]([O-])c1ccc(N/N=C/COCCO)c([N+](=O)[O-])c1 | -1% (inactive)
O=C(O)CSc1nc(-c2ccccc2)c(-c2ccccc2)n1-c1ccccn1 | -13% (inactive)
C[C@]12CCC(=O)C=C1CC[C@@H]1[C@@H]2[C@@H](O)C[C@@]2(C)[C@H]1CC[C@]2(O)C(=O)COC(=O)C1CCCC1 | 8% (inactive)
C[C-](O)O.O/C(=C\[C-](O)c1ccccc1)c1ccccc1.O/C(=C\[C-](O)c1ccccc1)c1ccccc1.[Nd+3] (stereo not given) | 20% (inactive)
[Cl][Pt+2]([Cl])([Cl])[Cl].[NH-]CC1(C[NH-])CCCC1 | 61% (inactive)
CSc1ccc2c(c1)S[S@@](=O)N2 | 5% (inactive)
O=S=C(c1ccccc1)N(Cc1ccccc1)Cc1ccccc1 | 22% (inactive)
NNc1c(Cl)c(F)c(Cl)c(F)c1Cl | 3% (inactive)
Cc1ccc(C)c(N2C(=O)C(=O)C(c3nc4ccccc4o3)C(=O)C2=O)c1 | 13% (inactive)
NC(=S)N/N=C/c1ccc(Cl)s1 | -5% (inactive)
O=c1[nH]ccc(CNC23CC4CC(CC(C4)C2)C3)c1O | 7% (inactive)
CN(C)CCSc1cc(-c2ccccc2)c2ccccc2n1 | 9% (inactive)

Same assay, conditions: S. cerevisiae bub3 mutant strain, at 50.0 µM (retest, dose inferred, filed as 5.0), active compounds read high

SMILES | growth inhibition
O=[N+]([O-])c1cccc(S(=O)(=O)N/N=C/c2cc(I)cc([N+](=O)[O-])c2O)c1 | -1% (inactive)
COc1cc(N=Nc2cccc(S(N)(=O)=O)c2)c2ccccc2c1N | 99% (active)
O=S(=O)(c1ccc(O)cc1)c1ccc(Cl)cc1 | 46% (inactive)
C[N+](C)=c1ccc2nc3c(cc(NCCCNc4cc5oc6cc(=[N+](C)C)ccc-6nc5c5ccccc45)c4ccccc43)oc-2c1 | 72% (active)
CC(C)(C)C(=O)/C=C/c1ccc2ccccc2n1 | -73% (inactive)
CSc1ccc(/C=N/NC(N)=S)cc1 | -3% (inactive)
CN(C)c1ccc(/C=C(\C#N)c2c(F)cccc2F)cc1 | -2% (inactive)
O=C(/C=C\c1ccccc1)N1c2ccccc2CC1c1c[nH]c2ccccc12 (stereo not given) | 41% (inactive)
COc1cccc(C2c3cc4c(cc3OC(Nc3ccccc3)C2C)OCO4)c1O (stereo not given) | 96% (active)
CC(/C=C/c1cccs1)=N\C(=S)NC(N)=S | 52% (inactive)
C=C1C(=O)O[C@H]2[C@H](OC(C)=O)[C@@H](C)CCC/C(C)=C/CC[C@@]3(C)O[C@@H]3C[C@@H]12 | 98% (active)
CC(=O)O/C=C\COC(C)=O | 1% (inactive)
Cn1cc(NC(=O)c2cc(NC(=O)CCCCCCCCC(=O)Nc3cc(C(=O)Nc4cc(C(=O)NCCC(N)N)n(C)c4)n(C)c3)cn2C)cc1C(=O)NCCC(=N)N | 98% (active)
CCCCCCCNCCCCCC | 97% (active)
Cc1ccc(S(=O)(=O)N(c2ccccc2-c2ccccc2)C(C)C(=O)O)cc1 (stereo not given) | 66% (inactive)
CCCN1C(=O)c2ccccc2C1=O | 17% (inactive)
CCC(CC)COC(=O)c1ccc(O)c(O)c1 | 99% (active)
COc1ccc(C2SCC(=O)N2c2nncs2)cc1 (stereo not given) | 12% (inactive)
O=NN(CCCl)C(=O)Oc1cc(Cl)c(Cl)cc1Cl | 100% (active)
O=C(c1ccccc1)c1ccccc1S(=O)(=O)Nc1ccccc1 | 91% (active)

SMILES | growth inhibition
O=S(O)CCCCCSSc1ccccc1 | 73% (active)
Cc1ccc(C)c(N2C(=O)C(=O)C(c3nc4ccccc4o3)/C(=N\NC(=O)c3ccccc3O)C2=O)c1 (stereo not given) | 29% (inactive)
Nc1ccc2ccccc2c1Cc1c(O)ccc2ccccc12 | 63% (inactive)
CN(C)CCC(=O)C(=Cc1cc(Cl)cc(Cl)c1)C(=O)CCN(C)C | 98% (active)
COC(=O)c1c(C(N)=O)c(C)n(NC(=O)c2ccccc2)c1C | 3% (inactive)
O=C(O)/C(=C/c1c(O)ccc2ccccc12)c1csc(-c2nc(/C(=C\c3c(O)ccc4ccccc34)C(=O)O)cs2)n1 | 49% (inactive)
O=C(O)c1c2c(cc3c1CC1(Cc4cc5c(cc4C1=O)CCC5)C3)CCC2 (stereo not given) | 42% (inactive)
CCc1cccc(C(C)(C)C)c1NC(=S)N/C=C(\c1ccccc1)S(=O)Cc1ccccc1 (stereo not given) | 25% (inactive)
O=[N+]([O-])c1ccc(N/N=C/COCCO)c([N+](=O)[O-])c1 | 14% (inactive)
O=C(O)CSc1nc(-c2ccccc2)c(-c2ccccc2)n1-c1ccccn1 | -9% (inactive)
C[C@]12CCC(=O)C=C1CC[C@@H]1[C@@H]2[C@@H](O)C[C@@]2(C)[C@H]1CC[C@]2(O)C(=O)COC(=O)C1CCCC1 | 11% (inactive)
C[C-](O)O.O/C(=C\[C-](O)c1ccccc1)c1ccccc1.O/C(=C\[C-](O)c1ccccc1)c1ccccc1.[Nd+3] (stereo not given) | 20% (inactive)
[Cl][Pt+2]([Cl])([Cl])[Cl].[NH-]CC1(C[NH-])CCCC1 | 88% (active)
CSc1ccc2c(c1)S[S@@](=O)N2 | 96% (active)
O=S=C(c1ccccc1)N(Cc1ccccc1)Cc1ccccc1 | 93% (active)
NNc1c(Cl)c(F)c(Cl)c(F)c1Cl | 24% (inactive)
Cc1ccc(C)c(N2C(=O)C(=O)C(c3nc4ccccc4o3)C(=O)C2=O)c1 | 98% (active)
NC(=S)N/N=C/c1ccc(Cl)s1 | 62% (inactive)
O=c1[nH]ccc(CNC23CC4CC(CC(C4)C2)C3)c1O | 49% (inactive)
CN(C)CCSc1cc(-c2ccccc2)c2ccccc2n1 | 97% (active)
